Reference: PubChem BioAssay AID1159580 (chemical genetic matrix, 2015)
About 2,000 (36%) of roughly 5,500 compounds were called active. Not shown: some 18% with an inconclusive outcome. Cut-off read from the data, not from the text of the source: active = normalized growth mostly below about 0.91 (no sharp cut-off); inconclusive = no clear call, values can overlap the other calls; inactive = mostly above about 0.92. The list shows a part of the results.

Assay: chemical genetic growth profiling, strain panel (AID 1159580);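 note: tested at 20 µM; growth read once vehicle control cultures reached saturation at 30 °C; 1 = growth at the plate median or of vehicle wells; lower values mean less growth of the strain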
Settings: growth OD

Measured: normalized growth

COc1c(Cl)ccc(Cl)c1C(=O)O
inactive: S. cerevisiae deletion strains, locus YJR043C, strain POL32, active compounds read low 1.01 | S. cerevisiae deletion strains, locus YJR075W, strain HOC1, active compounds read low 0.971 | S. cerevisiae deletion strains, locus YKL009W, strain mrt4, active compounds read low 1.02 | S. cerevisiae deletion strains, locus YKL068W, active compounds read low 1.01 | S. cerevisiae deletion strains, locus YKL085W, strain MDH1 (second series), active compounds read low 1.01 | S. cerevisiae deletion strains, locus YKL085W, strain MDH1, active compounds read low 1.01 | S. cerevisiae deletion strains, locus YKL160W, strain elf1, active compounds read low 0.988 | S. cerevisiae deletion strains, locus YKL190W, strain CNB1, active compounds read low 1.01 | S. cerevisiae deletion strains, locus YKR001C, strain vps1, active compounds read low 1.02 | S. cerevisiae deletion strains, locus YKR026C, strain gcn3, active compounds read low 0.984 | S. cerevisiae deletion strains, locus YKR091W, strain srl3, active compounds read low 0.985 | S. cerevisiae deletion strains, locus YLL001W, strain dnm1, active compounds read low 0.995 | S. cerevisiae deletion strains, locus YLL026W, active compounds read low 0.979 | S. cerevisiae deletion strains, locus YLL041C, strain sdh2, active compounds read low 0.994 | S. cerevisiae deletion strains, locus YLR027C, strain aat2, active compounds read low 0.982 | S. cerevisiae deletion strains, locus YLR039C, strain RIC1, active compounds read low 1.06 | S. cerevisiae deletion strains, locus YLR058C, strain SHM2, active compounds read low 1.02 | S. cerevisiae deletion strains, locus YLR102C, strain apc9, active compounds read low 1.01 | S. cerevisiae deletion strains, locus YLR221C, strain rsa3, active compounds read low 0.983 | S. cerevisiae deletion strains, locus YLR258W, strain gsy2, active compounds read low 0.986 | S. cerevisiae deletion strains, locus YLR262C, strain YPT6 (second series), active compounds read low 0.997 | S. cerevisiae deletion strains, locus YLR262C, strain YPT6, active compounds read low 1.07 | S. cerevisiae deletion strains, locus YLR268W, strain sec22, active compounds read low 1.03 | S. cerevisiae deletion strains, locus YLR320W, strain mms22, active compounds read low 0.974 | S. cerevisiae deletion strains, locus YLR330W, strain CHS5, active compounds read low 1.01 | S. cerevisiae deletion strains, locus YLR342W, strain FKS1 (second series), active compounds read low 1.05 | S. cerevisiae deletion strains, locus YLR342W, strain FKS1, active compounds read low 0.979 | S. cerevisiae deletion strains, locus YLR357W, strain rsc2, active compounds read low 0.992 | S. cerevisiae deletion strains, locus YLR370C, strain arc18, active compounds read low 0.986 | S. cerevisiae deletion strains, locus YLR371W, strain rom2, active compounds read low 1.01 | S. cerevisiae deletion strains, locus YLR384C, strain iki3, active compounds read low 0.985 | S. cerevisiae deletion strains, locus YLR418C, strain cdc73, active compounds read low 1.02 | S. cerevisiae deletion strains, locus YML016C, strain PPZ1, active compounds read low 1.01 | S. cerevisiae deletion strains, locus YML032C, strain rad52, active compounds read low 1.02 | S. cerevisiae deletion strains, locus YML120C, strain ndi1, active compounds read low 0.97 | S. cerevisiae deletion strains, locus YML124C, strain tub3, active compounds read low 1.01 | S. cerevisiae deletion strains, locus YMR058W, strain fet3, active compounds read low 0.979 | S. cerevisiae deletion strains, locus YMR078C, strain ctf18, active compounds read low 1.02 | S. cerevisiae deletion strains, locus YMR125W, strain sto1, active compounds read low 0.951 | S. cerevisiae deletion strains, locus YMR129W, active compounds read low 0.987 | S. cerevisiae deletion strains, locus YMR205C, strain PFK2, active compounds read low 0.975 | S. cerevisiae deletion strains, locus YMR223W, strain ubp8, active compounds read low 1.01 | S. cerevisiae deletion strains, locus YMR231W, strain pep5, active compounds read low 0.984 | S. cerevisiae deletion strains, locus YMR263W, strain SAP30, active compounds read low 1.01 | S. cerevisiae deletion strains, locus YMR307W, strain GAS1, active compounds read low 1.06 | S. cerevisiae deletion strains, locus YNL067W, strain RPL9B, active compounds read low 1.01 | S. cerevisiae deletion strains, locus YNL071W, strain lat1, active compounds read low 0.992 | S. cerevisiae deletion strains, locus YNL128W, strain TEP1, active compounds read low 1 | S. cerevisiae deletion strains, locus YNL153C, strain GIM3, active compounds read low 1.01 | S. cerevisiae deletion strains, locus YNL209W, strain ssb2, active compounds read low 0.988 | S. cerevisiae deletion strains, locus YNL233W, strain BNI4, active compounds read low 1.01 | S. cerevisiae deletion strains, locus YNL248C, strain rpa49, active compounds read low 0.982 | S. cerevisiae deletion strains, locus YNL250W, strain rad50, active compounds read low 1 | S. cerevisiae deletion strains, locus YNL271C, strain bni1, active compounds read low 1.01 | S. cerevisiae deletion strains, locus YNL298W, strain CLA4, active compounds read low 1.02 | S. cerevisiae deletion strains, locus YNL307C, strain MCK1, active compounds read low 1.03 | S. cerevisiae deletion strains, locus YNL322C, strain KRE1 (second series), active compounds read low 0.983 | S. cerevisiae deletion strains, locus YNL322C, strain KRE1, active compounds read low 1.01 | S. cerevisiae deletion strains, locus YNR049C, strain mso1, active compounds read low 0.977 | S. cerevisiae deletion strains, locus YNR052C, strain pop2, active compounds read low 1.01 | S. cerevisiae deletion strains, locus YOL006C, strain TOP1, active compounds read low 1.05 | S. cerevisiae deletion strains, locus YOL012C, strain htz1 0.945 | S. cerevisiae deletion strains, locus YOL147C, strain pex11, active compounds read low 1.01 | S. cerevisiae deletion strains, locus YOR001W, strain rrp6, active compounds read low 0.991 | S. cerevisiae deletion strains, locus YOR061W, strain CKA2, active compounds read low 1.01 | S. cerevisiae deletion strains, locus YOR069W, strain VPS5, active compounds read low 1 | S. cerevisiae deletion strains, locus YOR070C, strain gyp1, active compounds read low 0.988 | S. cerevisiae deletion strains, locus YOR080W, strain dia2, active compounds read low 0.969 | S. cerevisiae deletion strains, locus YOR083W, strain WHI5, active compounds read low 0.988 | S. cerevisiae deletion strains, locus YOR106W, strain vam3, active compounds read low 0.995 | S. cerevisiae deletion strains, locus YOR136W, strain idh2, active compounds read low 1.01 | S. cerevisiae deletion strains, locus YOR144C, strain elg1, active compounds read low 1.01 | S. cerevisiae deletion strains, locus YOR184W, strain ser1, active compounds read low 1.02 | S. cerevisiae deletion strains, locus YOR265W, strain rbl2, active compounds read low 0.976 | S. cerevisiae deletion strains, locus YOR270C, strain vph1, active compounds read low 0.993 | S. cerevisiae deletion strains, locus YOR290C, strain snf2, active compounds read low 0.997 | S. cerevisiae deletion strains, locus YOR316C, strain cot1, active compounds read low 1.01 | S. cerevisiae deletion strains, locus YPL051W, strain arl3, active compounds read low 0.995 | S. cerevisiae deletion strains, locus YPL055C, strain LGE1, active compounds read low 1.02 | S. cerevisiae deletion strains, locus YPL078C, strain atp4, active compounds read low 0.982 | S. cerevisiae deletion strains, locus YPL106C, strain sse1, active compounds read low 0.979 | S. cerevisiae deletion strains, locus YPL240C, strain hsp82, active compounds read low 0.997 | S. cerevisiae deletion strains, locus YPL241C, strain CIN2, active compounds read low 1.01 | S. cerevisiae deletion strains, locus YPR119W, strain clb2, active compounds read low 1.01 | S. cerevisiae deletion strains, locus YPR141C, strain kar3, active compounds read low 1.02 | S. cerevisiae deletion strains, locus YPR163C, strain tif3, active compounds read low 1.01 | S. cerevisiae deletion strains, locus YPR167C, strain met16, active compounds read low 1.01 | S. cerevisiae deletion strains, strain wtn01, active compounds read low 1.01 | S. cerevisiae strains, strain wild type, active compounds read low 1.01
